Experimental data: PubChem BioAssay (NCI)
The panel holds about 83,000 compounds, 20% with a hit somewhere; the sample as a whole holds those more often.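 The test compound was applied at a single concentration to cells in 96-well plates for 48 hours, and percent growth was recorded.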 Unmarked numbers belong to inactive results. Activity calls are given as the source filed them. The calls were made as follows: active = growth percent below 10; inactive = the rest.

Test system: MCF7 breast
Experiment: NCI-60 one-dose screen, 48 h (100 = growth as untreated, 0 = no growth, -100 = all killed)
Details: 10 µM unless noted

| Structure (SMILES) | growth |
| --- | --- |
| CCN(CC)CCNc1ccc(C)c2sc3cc(C)ccc3c(=O)c12 | 43.7% |
| O=[N+]([O-])c1ccc(-c2cc3c(Nc4ccc(Cl)c(C(F)(F)F)c4)ncnc3s2)cc1 | 3.55% (active) |
| Nc1nc(Nc2ccc(Cl)cc2)nn1S(=O)(=O)c1ccc(-c2ccc(F)cc2)cc1 | 58.2% |
| Cn1ccc(Cc2cnc(N)s2)n1 | 101% |
| CCCCN1CCN(c2ccc3nc(-c4ccc5nc(-c6cc(OC)c(OC)c(OC)c6)[nH]c5c4)[nH]c3c2)CC1 | 19.9% |
| CCCCNC(=O)c1cc(NCc2cc(O)ccc2O)ccc1O | 67.7% |
| C=CCN1C(=O)[C@]2(SC1=S)[C@H](c1cccc(Cl)c1)CN(C)[C@]21C(=O)NC2C=CC(Cl)=C[C@H]21 (some centres undefined) | 16.9% |
| CC(C)(C)c1ccc(C(=O)Nc2sc3c(c2C(N)=O)CCC(=O)C3)cc1 | 3.05% (active) |
| CCOC(=O)c1cnn2c(-c3ccc(Cl)cc3)nc(NCc3ccccc3)nc12 | 5.18% (active) |
| CN(C)CN1CCN(c2ccc3nc(-c4ccc5nc(-c6ccc(C(F)(F)F)cc6)[nH]c5c4)[nH]c3c2)CC1 | 9.58% (active) |
| CCc1c(C(=O)N[C@@H]2c3cc(Cl)ccc3CC[C@@H]2O)[nH]c(C)c1C(C)=O | 85.3% |
| c1ccc(-c2oc3ccccc3c2-c2ccccc2)cc1 | 115% |
| O=C(c1ccccc1)c1ccc(Cl)c([N+](=O)[O-])c1 | 91.3% |
| N=C(N)c1ccc(-c2ccc(-c3ccc(Cl)c(Cl)c3)o2)nc1 | -76.8% (active) |
| CCOC(=O)c1ccc(NC(=O)CCCN(CC)CC)cc1 | 96% |
| C=C1C(=O)O[C@H]2[C@H]1CC/C(COC(=O)/C=C\C(=O)NCc1ccc(Cn3c(=O)sn(-c4ccc(C#N)cc4)c3=O)cc1)=C\CC[C@@]1(C)O[C@@H]21 | -51.8% (active) |
| C[C@@H]1CC[C@@H]2[C@@H]1[C@H](OC(=O)/C=C/c1ccccc1)[C@]1(CCCOCCOCCOCCOC(=O)CCCC[C@@H]3SC[C@@H]4NC(=O)N[C@@H]43)C[C@@H](OC(=O)CO)[C@@]2(C)O1 | 102% |
| CC(C)c1ccc(NC(=O)Cc2ccc(Nc3ncnc4cc(-c5cnn(CCN(C)C)c5)ccc34)cc2)cc1 | -49.1% [30 µM] (active) |
| CN(C)c1ccc(-c2cc(-c3ccc(Nc4nc(Nc5ccccc5)nc(Nc5ccc(Cl)cc5)n4)cc3)nc(N)n2)cc1 | 19.1% |
| O=C1Nc2ccccc2/C1=N/N=C/c1c[nH]c2ccccc12 | 72.5% |
| CC(=O)Nc1nccs1 | 91.2% |
| CCCCC1COc2cccc3c(SCC(=O)N(C)c4cccc(Cl)c4)cc[n+]1c23 (centres undefined) | 94.3% |
| Cl.Fc1c[c-]c(-c2ccccn2)c(F)c1.[Pt].c1ccc(P(c2ccccc2)C([PH+](c2ccccc2)c2ccccc2)[PH+](c2ccccc2)c2ccccc2)cc1 | 4.74% (active) |
| COc1cc2nc(Nc3ccc(F)cc3)nc(N)c2cc1OC | 82.9% |
| N#Cc1c(N)n2c(nc1=Nc1ccc([N+](=O)[O-])cc1)sc1cc(Cl)ccc12 | 77.6% |

Test system: HCT-116 colon
Experiment: as above
Details: 10 µM unless noted

| Structure (SMILES) | growth |
| --- | --- |
| O=[N+]([O-])c1cccc(/C=C/c2ccccn2)c1 | 39.6% |
| COc1ccc(-c2nc3ccccn3c2/C=C/C(=O)c2cc(OC)c(OC)c(OC)c2)cc1 | 11.6% |
| COc1ccc(/C(C)=C(\c2ccc(Cl)cc2)c2ccc(OCCN3CCCCC3)cc2)cc1F | 19.7% |
| CCOc1cccnc1/C=N/NC(N)=S | 32.6% |
| CCCCCCCC/C=C/CCCCCCCC1=NCC[N+]1(CCO)CCO | 59.8% |
| O=C(Nc1ccccc1)c1sc(-c2cccc(C(F)(F)F)c2)cc1O | 67.9% |
| CCN(CC)S(=O)(=O)c1ccc(O)c(NC(=O)c2[nH]c(C)c(C(C)=O)c2CCc2ccc(Cl)cc2)c1 | 28.1% |
| COc1ccc(-c2nnc(SCC(=O)NC3=NN=C(c4ccccc4)CS3)o2)cc1 | 94.2% |
| N=C(N)c1ccc(-c2ccc(-c3ccc(Cl)cn3)s2)cc1 | -67.6% (active) |
| C[C@@H]1C(=O)N(C[C@H](Cc2ccccc2)N(Cc2ccccc2)Cc2ccccc2)[C@]1(Cc1ccccc1)C(=O)OC(C)(C)C | 40.6% |
| COc1cccc(CCC2CCCN(c3cc(C)nc(N)n3)C2)c1 (centres undefined) | 7.36% (active) |
| Cc1[nH]c(-c2nc3ccccc3[nH]2)c(C)c1C(=O)N1CCOCC1 | 101% |
| CN(C)CCCCNc1ccc(NCCCCN(C)C)c2c1C(=O)c1c(O)ccc(O)c1C2=O | -66.7% (active) |
| COc1cc(C(=O)Nc2cc(O)c(CC=C(C)C)c(O)c2)cc2c1O[C@]1(C)CC[C@@H](O)C(C)(C)[C@H]1C2 | 13.2% |
| CCN(CC)CCNc1ccc(C)c2sc3cc(C)ccc3c(=O)c12 | 23.1% |
| O=[N+]([O-])c1ccc(-c2cc3c(Nc4ccc(Cl)c(C(F)(F)F)c4)ncnc3s2)cc1 | 6.29% (active) |
| Nc1nc(Nc2ccc(Cl)cc2)nn1S(=O)(=O)c1ccc(-c2ccc(F)cc2)cc1 | 75.1% |
| Cn1ccc(Cc2cnc(N)s2)n1 | 108% |
| CCCCN1CCN(c2ccc3nc(-c4ccc5nc(-c6cc(OC)c(OC)c(OC)c6)[nH]c5c4)[nH]c3c2)CC1 | 41.1% |
| CCCCNC(=O)c1cc(NCc2cc(O)ccc2O)ccc1O | 86.2% |

| Structure (SMILES) | growth |
| --- | --- |
| C=CCN1C(=O)[C@]2(SC1=S)[C@H](c1cccc(Cl)c1)CN(C)[C@]21C(=O)NC2C=CC(Cl)=C[C@H]21 (some centres undefined) | 33.4% |
| CC(C)(C)c1ccc(C(=O)Nc2sc3c(c2C(N)=O)CCC(=O)C3)cc1 | -30.5% (active) |
| CCOC(=O)c1cnn2c(-c3ccc(Cl)cc3)nc(NCc3ccccc3)nc12 | -15.5% (active) |
| CN(C)CN1CCN(c2ccc3nc(-c4ccc5nc(-c6ccc(C(F)(F)F)cc6)[nH]c5c4)[nH]c3c2)CC1 | 23.8% |
| CCc1c(C(=O)N[C@@H]2c3cc(Cl)ccc3CC[C@@H]2O)[nH]c(C)c1C(C)=O | 51% |
| c1ccc(-c2oc3ccccc3c2-c2ccccc2)cc1 | 98.5% |
| O=C(c1ccccc1)c1ccc(Cl)c([N+](=O)[O-])c1 | 45.2% |
| N=C(N)c1ccc(-c2ccc(-c3ccc(Cl)c(Cl)c3)o2)nc1 | -57.8% (active) |
| CCOC(=O)c1ccc(NC(=O)CCCN(CC)CC)cc1 | 87.3% |
| C=C1C(=O)O[C@H]2[C@H]1CC/C(COC(=O)/C=C\C(=O)NCc1ccc(Cn3c(=O)sn(-c4ccc(C#N)cc4)c3=O)cc1)=C\CC[C@@]1(C)O[C@@H]21 | -55.7% (active) |
| C[C@@H]1CC[C@@H]2[C@@H]1[C@H](OC(=O)/C=C/c1ccccc1)[C@]1(CCCOCCOCCOCCOC(=O)CCCC[C@@H]3SC[C@@H]4NC(=O)N[C@@H]43)C[C@@H](OC(=O)CO)[C@@]2(C)O1 | 92.7% |
| CC(C)c1ccc(NC(=O)Cc2ccc(Nc3ncnc4cc(-c5cnn(CCN(C)C)c5)ccc34)cc2)cc1 | -19.7% [30 µM] (active) |
| CN(C)c1ccc(-c2cc(-c3ccc(Nc4nc(Nc5ccccc5)nc(Nc5ccc(Cl)cc5)n4)cc3)nc(N)n2)cc1 | 7.76% (active) |
| O=C1Nc2ccccc2/C1=N/N=C/c1c[nH]c2ccccc12 | 72.4% |
| CC(=O)Nc1nccs1 | 101% |
| CCCCC1COc2cccc3c(SCC(=O)N(C)c4cccc(Cl)c4)cc[n+]1c23 (centres undefined) | 104% |
| Cl.Fc1c[c-]c(-c2ccccn2)c(F)c1.[Pt].c1ccc(P(c2ccccc2)C([PH+](c2ccccc2)c2ccccc2)[PH+](c2ccccc2)c2ccccc2)cc1 | 8.7% (active) |
| COc1cc2nc(Nc3ccc(F)cc3)nc(N)c2cc1OC | 89.4% |
| N#Cc1c(N)n2c(nc1=Nc1ccc([N+](=O)[O-])cc1)sc1cc(Cl)ccc12 | 94.3% |
